Test systems include HCT-15 colon; HT29 colon; SNB-75 CNS; SNB-19 CNS; U251 CNS; PC-3 prostate; SK-MEL-5 melanoma; UACC-62 melanoma; LOX IMVI melanoma; SK-MEL-28 melanoma; SK-MEL-2 melanoma; EKVX NSCLC; SN12C renal; UO-31 renal; TK-10 renal; ACHN renal; CAKI-1 renal; A498 renal; CCRF-CEM leukemia; MOLT-4 leukemia.
What all share (assay): NCI-60 one-dose screen, 48 h (100 = growth as untreated, 0 = no growth, -100 = all killed)
Details in all cases: 10 µM unless noted

Molecules are shown by their SMILES. Several values for one entry are separate records, joined by “and”; a condition that tells them apart may be missing. Identical values can stand only once. This is part of a sample that, as a whole, favours compounds with a hit. Of some 83,000 tested, about 20% had one in any assay.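 Values shown are percent growth following 48 h exposure of cells in 96-well plates to a single concentration of compound; below 10 was considered active.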 Unmarked numbers belong to inactive results. Activity calls are given as the source filed them.

On to `CCOC(=O)c1c(-c2ccc(OC)cc2)c(C#N)c2c(C#N)c(N)nn2c1N`, for which the growth was 22.6% with HCT-15 colon; 6.58% (active) with HT29 colon; 43.4% in the assay with SNB-75 CNS; 31.2% with SNB-19 CNS; 15.8% in the assay with U251 CNS; 40% in the assay on PC-3 prostate. For the same compound, the growth in the assay on SK-MEL-5 melanoma is 19.3%; in the assay with UACC-62 melanoma, 13.1%; in the assay on LOX IMVI melanoma, 28.3%; with SK-MEL-28 melanoma, 44.8%; in the assay with SK-MEL-2 melanoma it was 3.6% (active); in the assay with EKVX NSCLC, 41.1%. Further, the growth with SN12C renal is 40.8%; in the assay on UO-31 renal, 47.6%; with TK-10 renal it was 57.7%; in the assay with ACHN renal, 53.3%; in the assay with CAKI-1 renal, 39.8%; in the assay with A498 renal it was -7.96% (active). For the same compound, the growth was 5.96% (active) in the assay on CCRF-CEM leukemia and 10% with MOLT-4 leukemia.

As for `CCNC(=O)Nc1ncccc1OCc1ccc(F)cc1`, the growth with HCT-15 colon was 99.7%; with HT29 colon it was 95.5%; in the assay on SNB-75 CNS, 102%; in the assay on SNB-19 CNS it was 102%; with U251 CNS it was 96.8%; in the assay on PC-3 prostate it was 103%. Besides, the growth was 101% in the assay with SK-MEL-5 melanoma; 94.6% in the assay on UACC-62 melanoma; 94.6% in the assay with LOX IMVI melanoma; 113% in the assay on SK-MEL-28 melanoma; 99.8% in the assay on SK-MEL-2 melanoma; 102% in the assay on EKVX NSCLC. Further, the growth was 107% with SN12C renal; 93.7% in the assay on UO-31 renal; 92.8% with TK-10 renal; 108% with ACHN renal; 90.1% in the assay on CAKI-1 renal; 88.3% in the assay with A498 renal. In addition, the growth was 101% in the assay with CCRF-CEM leukemia and 98% in the assay with MOLT-4 leukemia.

For the compound `CC(=O)N1N=C(c2ccc(Nc3nc(Nc4ccc(F)cc4)nc(Nc4ccc(Cl)cc4)n3)cc2)CC1c1ccc(N(C)C)cc1` (stereo not given), the growth was 38.4% in the assay on HCT-15 colon; 36.8% with HT29 colon; 40.3% with SNB-75 CNS; 59.2% with SNB-19 CNS; 53.7% in the assay with U251 CNS; 22.2% in the assay on PC-3 prostate. For the same compound, the growth in the assay with SK-MEL-5 melanoma was 32.4%; in the assay on UACC-62 melanoma, 35.2%; with LOX IMVI melanoma it was 63.1%; with SK-MEL-28 melanoma, 60%; in the assay on SK-MEL-2 melanoma it was 30.8%; in the assay with EKVX NSCLC it was 43.1%. The growth is 66% in the assay on SN12C renal; 50.8% with UO-31 renal; 50.5% in the assay with TK-10 renal; 61.8% in the assay on ACHN renal; 35.3% with CAKI-1 renal; 68.4% in the assay on A498 renal. The growth in the assay with CCRF-CEM leukemia was -27.6% (active); with MOLT-4 leukemia, 29.4%.

Turning to `CCCO/N=C/c1ccccn1`, the growth with HCT-15 colon is 106% and 103%; with HT29 colon, 96.8% and 93.4%; with SNB-75 CNS, 85.2% and 85.5%; in the assay on SNB-19 CNS, 97.8% and 105%; in the assay on U251 CNS, 103% and 101%; with PC-3 prostate, 117% and 96.1%. Further, the growth in the assay on SK-MEL-5 melanoma was 104% and 108%; with UACC-62 melanoma, 99.2% and 108%; with LOX IMVI melanoma, 108% and 98.5%; in the assay with SK-MEL-28 melanoma, 107% and 99.4%; in the assay with SK-MEL-2 melanoma, 116% and 94.7%; with EKVX NSCLC it was 108% and 96.8%. The growth in the assay on SN12C renal was 94.1% and 108%; with UO-31 renal, 89.5% and 93%; in the assay on TK-10 renal, 112% and 89.3%; in the assay with ACHN renal, 104% and 100%; in the assay with CAKI-1 renal, 109%; with A498 renal, 101% and 117%. The growth with CCRF-CEM leukemia was 80.9% and 105%; with MOLT-4 leukemia it was 124% and 102%.

Consider `N#C/C(=C\c1ccc(Br)cc1)n1nnc2c(F)cccc21`, for which the growth in the assay on HCT-15 colon was 1.57% (active); with HT29 colon, -0.198% (active); in the assay on SNB-75 CNS, 18.8%; with SNB-19 CNS it was 15%; in the assay with U251 CNS, -19.5% (active); with PC-3 prostate, 4.26% (active). Besides, the growth was -12.1% (active) in the assay with SK-MEL-5 melanoma; -37.5% (active) with UACC-62 melanoma; -69.1% (active) with LOX IMVI melanoma; -3.74% (active) with SK-MEL-28 melanoma; 28.4% in the assay on SK-MEL-2 melanoma; 30.6% with EKVX NSCLC. The growth in the assay with SN12C renal is -1.81% (active); in the assay with UO-31 renal, -65.9% (active); in the assay on TK-10 renal, 2.41% (active); in the assay with ACHN renal, -50.8% (active); with CAKI-1 renal, -4.93% (active); in the assay with A498 renal, -21.9% (active). Moreover, the figures for the growth in the assay with CCRF-CEM leukemia and with MOLT-4 leukemia were 2.97% (active) and 9.87% (active), respectively.

Consider `CCn1cc(C(=O)NN=C2CCCC2)c(=O)c2ccc(C)nc21`, for which the growth in the assay on HCT-15 colon was 96.6%; with HT29 colon, 96.9%; in the assay on SNB-75 CNS, 86.1%; with SNB-19 CNS it was 96.6%; in the assay on U251 CNS, 96.5%; in the assay on PC-3 prostate, 85.6%. Also, the growth in the assay with SK-MEL-5 melanoma was 92.8%; in the assay on UACC-62 melanoma it was 78.6%; in the assay on LOX IMVI melanoma, 98.1%; in the assay with SK-MEL-28 melanoma, 90.9%; in the assay with SK-MEL-2 melanoma, 96.5%; in the assay with EKVX NSCLC, 88.8%. The growth was 81% with SN12C renal; 81.3% in the assay with UO-31 renal; 100% with TK-10 renal; 86.6% in the assay with ACHN renal; 84.2% in the assay on CAKI-1 renal; 66.7% in the assay with A498 renal. Further, the growth in the assay on CCRF-CEM leukemia was 89.7%; with MOLT-4 leukemia, 100%.
